# Screening results deposited in PubChem by National Center for Advancing Translational Sciences (NCATS).
# TrxR1 substrate = is turned over as a substrate by rat TrxR1; purified TrxR1 substrate turnover, NADPH consumption readout; O89049; Potency, µM (titrated, usually from 114 µM), for the others: top-dose activity change, negative = substrate turnover; 0.01% of 390,000 active; further: potency means the concentration at half of the fitted maximal effect; nearly all actives have a fitted effect of over 50% in size
#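 Rat TrxR1, dispensed at 90 nM, was prereduced with 400 uM NADPH (final) for 5 min at ~22 deg C, then incubated with compound 15 min before 400 uM selenite. A first-read NADPH fluorescence drop versus no-compound background flagged substrates.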
# PKM2 act = activators of human pyruvate kinase M2 | P14618 | AID 1631 | 0.34% of 260,000 active | purified PKM2, Kinase-Glo ATP luminescence, activation; response scale: 0% is enzyme alone, no compound | Potency, µM (doses to about 57.5 µM), without a hit: at the highest dose activation, hits mostly activators; further: potency means the concentration at half of the fitted maximal effect; nearly all actives have a fitted effect of over 55% in size
#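 Purified hPK-M2 (>95% pure) converted ADP (0.1 mM final) to ATP with 0.5 mM PEP in 50 mM imidazole pH7.2, KCl, MgCl2, Tween 20, BSA; 1 h at room temperature. ATP detected by Kinase-Glo luminescence.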
# PI4K2A block = PI4K2A (human) kinase inhibition; Q9BTU6; purified PI4K2A, ADP-Glo luminescence, 1 h; active compounds read low; activity change, negative = inhibition, % at 76.9 µM; 0.13% of 420,000 active; in the data active means activity change below about -50%; inconclusive means mostly about -30% to -49%;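 further: -100% = wells without enzyme as full effect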
#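 Compounds are screened against recombinant PI4K2A using PI as substrate and ATP, the latter dispensed at 300 microM. Reactions run one hour at ambient temperature before ADP-Glo detection; full inhibition defined by wells lacking enzyme.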
# TrxR1 inh = inhibitors of rat thioredoxin reductase 1 | O89049 | recombinant rTrxR1, NADPH fluorescence consumption, selenite substrate | Potency, µM (series often up to 114 µM), without a hit: at the top dose activity change, negative = inhibition, actives largely listed as inhibitors | 1% of 390,000 active; further: potency means the concentration at half of the fitted maximal effect; nearly all actives have a fitted effect of over 65% in size
#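 Rat TrxR1 (90 nM in the dispensed reagent) was pre-reduced with 400 uM NADPH for 5 min at room temperature, then incubated with compound for 15 min. After 400 uM selenite was added, NADPH fluorescence (Ex 340/Em 450 nm) was followed for 8 min.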
# GALK inh = blocks human galactokinase activity; P51570; Purified GALK, Kinase-Glo residual ATP luminescence; Potency, µM (highest dose often 57.5 µM), for inactives: at the top dose activity change, negative = inhibition, usual class: inhibitors; 0.007% of 270,000 active; AID 1868; further: potency means the concentration at half of the fitted maximal effect
# Target sequence (P51570 whole entry, looked up): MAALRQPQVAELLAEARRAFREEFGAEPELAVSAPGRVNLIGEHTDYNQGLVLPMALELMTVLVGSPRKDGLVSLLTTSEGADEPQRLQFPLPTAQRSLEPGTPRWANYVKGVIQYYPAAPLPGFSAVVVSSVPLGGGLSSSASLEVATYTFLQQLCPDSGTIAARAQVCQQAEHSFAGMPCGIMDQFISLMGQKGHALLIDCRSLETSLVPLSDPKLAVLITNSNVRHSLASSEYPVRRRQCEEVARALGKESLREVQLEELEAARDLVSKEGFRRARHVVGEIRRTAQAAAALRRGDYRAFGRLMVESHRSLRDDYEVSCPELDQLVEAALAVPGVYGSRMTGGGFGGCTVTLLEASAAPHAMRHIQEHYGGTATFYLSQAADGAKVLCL
#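 ATP-depletion format; final 35 uM ATP, 100 uM D-galactose, 5 nM enzyme; pH 8.0 HEPES/Mg2+ buffer; 60 min RT; luminescence read 10 min after detection reagent.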
# The depositor's hits bear a star; ? = inconclusive; . = no result given; [ ] = dose if it differs, or a comment. Compounds with a hit are over-represented: about 1.2% of the library has one in this group of screens. Unless noted, the call rests on the fitted dose curve; in most records, active means well fitted curve in the direction sought with a large enough effect; inconclusive means small, poorly fitted or top-dose-only effect, or another doubt; inactive means no such curve, though single readings can be large; an effect the other way counts as inactive or inconclusive. Unless noted, on the % scale 0 is the no-effect control and ±100 the full control effect.
SMILES,TrxR1 substrate,PKM2 act,PI4K2A block,TrxR1 inh,GALK inh
Cc1ccc2[nH]c(=O)c3cc(C(=O)N4CCN(C(=O)c5ccco5)CC4)sc3c2c1,8%[57.1 µM],16µM*,5,0%[57.1 µM],3%
CCOC(=O)Cc1ccc2sc(-c3ccccc3)nc2c1,-5%,-42%,-72*,-3%,7%
COC(c1ccccc1)(c1ccccc1)[C@H](Oc1nc(C)cc(C)n1)C(=O)O,.,.,-1,.,.
Cc1ccc(-n2c(SCC(=O)Nc3cccc4ccccc34)nnc2-c2cnccn2)cc1,.,.,8,.,.
CCOc1ccc(CC(=O)NC2CC(C)(C)N(C)C(C)(C)C2)cc1OCC,6%,.,1,29%,.
COC1=C(Nc2ccccc2OC)C(=O)c2ccccc2C1=O,2%[57.1 µM],-12%,-8,12%[57.1 µM],0%
Cc1ccc(S(=O)(=O)N(CCc2ccccc2)CC(=O)N2CCOCC2)cc1,.,.,-2,.,.
O=C(O)CCN1CC2([N+](=O)[O-])C=CC(=O)C([N+](=O)[O-])(C1)C2CC(=O)c1ccccc1 (stereo unspecified),-11%,-9%,-7,14µM*,0%
O=C(c1ccccc1O)N1CCOCC1,8%,6%,5,10%,0%
CCCCCCCC1=Cc2ccccc2C(C(C(=O)OC)C(=O)OC)N1C(=O)OC (stereo unspecified),.,-14%[11.5 µM],.,.,.
O=C(O)/C=C/S(=O)(=O)c1ccc2ccccc2c1,7%,1%,-3,11µM*,3%
COc1ccc(-n2ccn(CC(=O)NCCc3ccccc3)c(=O)c2=O)cc1OC,-8%,.,5,3%,.
COc1ccccc1-n1c(SCC(=O)N(C)C)nnc1-c1ccco1,0%,.,-7,-6%,.
COc1ccc(CCN(C)C(=O)COC(=O)/C=C/c2ccc(C)o2)cc1OC,-14%,.,-3,16µM*,.
O=C/C=C/c1c(-c2ccccc2)cc2oc3ccccc3cc1-2,-5%,.,0,45µM*,6%
O=C(c1ccco1)N1CCN(Cc2c(Cl)cccc2Cl)CC1,0%,2%,-3,14%,-3%
CS(=O)(=O)c1nc(-c2ccccc2)cc(C(F)(F)F)n1,4%,23%,12,18µM*,-5%
COc1ccc(CNC(=O)C(c2ccncc2)N(C(=O)Cc2cccs2)c2ccccc2)cc1 (stereo unspecified),8%[57.1 µM],9%,4,9%[57.1 µM],1%
CCn1c(SCC(=O)N/N=C/C(C)=C/c2ccco2)nnc1-c1ccccc1,-7%,26%,-8,?,1%
c1ccc(-c2ccc(-c3nc(-c4ccccn4)no3)cc2)cc1,63%,-69%,-94*,42%,12%
CC(Sc1nnc(-c2ccco2)n1C)C(=O)Nc1nccs1 (stereo unspecified),5%[57.1 µM],.,-9,9%[57.1 µM],.
CC(=O)N(C)c1ccc(NC(=S)NC(=O)/C=C/c2ccco2)cc1,-4%,.,-10,35µM*,5%
O=C(NCc1cccnc1)c1nn(-c2ccc(F)cc2)nc1CO,13%,.,-1,0%,.
c1cc2ccn(CC3CC3)c2cc1-c1ccc2ccn(CC3CC3)c2c1,.,.,1,.,.
COc1cc(NC(=O)Cn2cnc3sc(C)c(S(=O)(=O)N4CCC(C)CC4)c3c2=O)cc(OC)c1OC,-2%,.,-1,14%,.
SMILES,TrxR1 substrate,PKM2 act,PI4K2A block,TrxR1 inh,GALK inh
CN(C)C=Nc1nonc1-c1ccccc1,-3%,-1%,3,6%,8%
O=C(NC1CCCCC1)c1nn2c(C(F)(F)F)cc(-c3ccco3)nc2c1Br,5%[57.1 µM],6%,2,-21%[57.1 µM],0%
COc1ccccc1C(=O)NNC1=C(C(=O)C(F)(F)F)CCC1,4%,5%,-2,45µM*,-2%
O=C(O)c1ccccc1-c1ccc(/C=C2\SC(=O)N(c3ccccc3)C2=O)o1,-8%,3%,-11,-26%,1%
CC(=O)Nc1cccc(C(=O)/C=C/c2ccco2)c1,-13%,?,0,?,0%
COc1cc(N2C(=O)C=CC2=O)ccc1N1C(=O)C=CC1=O,1%[11.4 µM],.,-17,0.5µM*,.
CN(C)/[N+]([O-])=N/Oc1cc(F)c([N+](=O)[O-])cc1[N+](=O)[O-],-10%,.,.,20µM*,.
CC1=C(/C=C/C(C)=C/C=C/C(C)=C/CO)C(C)(C)CCC1,0%,.,-11,50µM*,.
Cc1ccccc1-c1nc2c(=O)n(C)c(=O)nc-2n(C)n1,13µM*,.,.,14µM*,.
NS(=O)(=O)c1ccc2c(c1)C(=NO)c1cc(S(N)(=O)=O)ccc1-2,5%,4µM*,-5,15%,-2%
Cc1nn(-c2nc3ccccc3[nH]2)c(=O)c2ccccc12,32%,-72%,-81*,?,?
CNc1ccc(Br)cc(C(=O)/C=C/c2ccc3c(c2)OCO3)c1=O,-10%,24%,-16,14µM*,-6%
COc1ccc(C(=O)O/N=C(/C)c2cccs2)cc1,-1%[57.1 µM],-78%,-92*,24%[57.1 µM],10%
NC(=O)c1cc[n+](CC2=C(C(=O)O)N3C(=O)[C@@H](NC(=O)[C@@H](c4ccccc4)S(=O)(=O)[O-])[C@H]3SC2)cc1,13%[57.1 µM],.,4,45µM*,.
CCc1ccc(-n2c(CCC(=O)O)ccc2-c2cccs2)cc1,8%,.,0,35µM*,.
CCN(CC)CCCNC(=O)c1cn(CC)c2cc(N3CCN(C(=O)c4ccco4)CC3)c(F)cc2c1=O,76%,.,0,71µM*,-4%
O=C(c1ccc(Cl)cc1)C(CN1CCCC1)c1ccccc1 (stereo unspecified),9%,4%,26,35µM*,3%
Cc1ccccc1CS(=O)(=O)Cc1ccc(C(=O)Nc2ccccc2C)o1,.,.,2,.,.
O=C(CCN1C(=O)/C(=C\c2ccco2)SC1=S)Nc1ccc(C(=O)O)c(O)c1,-5%,.,-11,40µM*,0%
Cc1ccc2oc(=O)c3cnn(CC(=O)N4CCN(c5cc(Cl)ccc5C)CC4)c3c2c1,-2%,.,-1,10%,.
CCN(CC)S(=O)(=O)c1ccc(C(=O)Nc2ccc(Cc3ccncc3)cc2)cc1,-8%,3%,-4,12%,2%
COc1ccc2nc(Nc3sc4c(c3C(N)=O)CCCC4)sc2c1,-8%,-10%,-4,14µM*,-2%
CC(=O)Oc1ccc(S(=O)(=O)c2ccc(OC(C)=O)cc2)cc1,-1%[57.1 µM],14µM*,4,14%[57.1 µM],3%
CCOC(=O)/C=C/C(=O)OCC(=O)N1CCN(C(=O)c2ccco2)CC1,-7%,5%,-5,50µM*,2%
CCOC(=O)c1oc2ccccc2c1NC(=O)c1ccco1,-2%,-1%,1,5%,-4%
CC(C)(C)OC(=O)N1CCC(N2CCN(Cc3ccccc3)C(=O)C2=O)CC1,-11%[57.1 µM],.,-5,-9%[57.1 µM],.
COc1ccc(NC(=O)CSc2oc(-c3ccc(C)cc3)nc2S(=O)(=O)c2ccc(C)cc2)c(OC)c1,7%[2.29 µM],.,1,50µM*,.
